Results: PubChem BioAssay AID1852 (Sanford-Burnham Center for Chemical Genomics, 2009)
In all, about 2,500 compounds went through this assay and about 1,100 (44%) were called active. So high a share suggests a set chosen from earlier hits. The list shows a part of the results. Values without a mark were called inactive.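 Rule for the calls: active = inhibition above 50% at 4 µM in the single-point screen; inactive = inhibition of 50% or less.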

Assay: TNF-a-driven NF-kB reporter inhibitors, primary screen, selectivity assay for NOD1/NOD2 signaling inhibitor project, cell-based, HEK293T NF-kB-Luc, luminescence (AID 1852)
Conditions: TNF-a induced, 14 h, at 4 µM, stronger effect = higher value

Structure (SMILES) | inhibition
Cc1ccc(C)c(OCc2cc(C(=O)NC3CCN(Cc4ccccc4)CC3)no2)c1 | 22.7%
O=c1c2cc(Br)ccc2nc(-c2ccc(Cl)cc2)n1O | -30%
Cc1ccc(CN2CCN(C(=O)c3cccc4ccccc34)CC2)cc1 | 12.3%
O=C(CCl)N1c2ccccc2SCC1c1ccccc1 (stereo unspecified) | 32.2%
COC(=O)c1scc(S(=O)(=O)C(C)C)c1N/N=C(\C#N)C(=O)c1ccc(Cl)cc1 | 27.4%
CCCNC(=O)COC(=O)c1ccccc1C(=O)c1ccc(Cl)c([N+](=O)[O-])c1 | 65.9% (active)
CC(/C=C1\SC(=O)N(CCCC(=O)O)C1=O)=C\c1ccccc1 | 79.5% (active)
Cc1ccc(NC(=O)CSc2nn(-c3ccccc3)c(=S)s2)cc1S(=O)(=O)N(C)C | 72.3% (active)
COc1ccc2cc3c(N)nn(C(=O)c4ccccc4Cl)c3nc2c1 | 94.3% (active)
O=c1oc2ccccc2c(Nc2ccc(F)cc2)c1[N+](=O)[O-] | -32.2%
COc1ccc(C(NC(C)=O)c2ccc3cccnc3c2O)c(OC)c1 (stereo unspecified) | 99.8% (active)
Cc1ccc(C2=NOC(=O)/C2=C\C=C\c2ccccc2)cc1 | 94.8% (active)
Cc1ccc(S(=O)(=O)c2ncccc2[N+](=O)[O-])cc1 | 52.6% (active)
Cc1ccc(NC(=O)CCC(=O)N/N=C/c2ccccc2O)cc1 | 58.1% (active)
COc1ccccc1C(=O)Nc1nc2ccccc2[nH]1 | 82.8% (active)
CC(C)N1C(=O)/C(=C/c2nc3ccccc3c(=O)n2-c2ccccc2)c2ccccc21 | 43.6%
COc1cc(CNc2ccc3[nH]c(=O)[nH]c3c2)cc(Br)c1OCc1ccccc1F | 61% (active)
Cc1ccccc1Nc1nc(N)nc(CCl)n1 | 24.8%
CCN(CC)C(=O)c1oc2ccc(S(=O)(=O)N3CC(C)CC(C)C3)cc2c1C (stereo unspecified) | 31.2%
Cc1ccc(-c2nn(-c3ccccc3)cc2NC(=O)CCl)cc1 | -28.6%
CC(=O)c1c(C)oc2ccc(N(C(C)=O)S(=O)(=O)c3ccc(F)cc3C)cc12 | -8.7%
O=C(N/N=C/c1ccccn1)c1cc(-c2ccc(Br)cc2)nc2ccccc12 | 105% (active)
Cc1cc(C)nc(OC(C(=O)O)C(OCCc2ccccc2)(c2ccc(F)cc2)c2ccc(F)cc2)n1 (stereo unspecified) | -13.2%

Structure (SMILES) | inhibition
O=C(c1cc(COc2cccc3cnccc23)on1)N1CCCC(CCCO)C1 (stereo unspecified) | 61.6% (active)
Cc1sc2nc(CSc3ccccc3)nc(N3CCC(C(N)=O)CC3)c2c1C | 53.5% (active)
O=C(Nc1ccc2nc3n(c(=O)c2c1)CCCCC3)c1c(F)ccc([N+](=O)[O-])c1F | 94.6% (active)
Cc1nnc(SCC(=O)N2CCC(c3noc4ccc(F)cc34)CC2)s1 | 84.5% (active)
COc1cccc(OCCOc2ccc(/C=C3/SC(=S)NC3=O)cc2)c1 | -114%
CCc1cccc(NC(=O)C2CCCN(S(=O)(=O)c3cccs3)C2)c1 (stereo unspecified) | 18.2%
COc1ccccc1N1CCN(c2nc(C)nc3c2oc2ccccc23)CC1 | 68.6% (active)
O=[N+]([O-])c1cc(S(=O)(=O)Nc2cccc(C(F)(F)F)c2)ccc1-n1nnc2ccccc21 | 68.7% (active)
COc1ccc(CCNc2oc(COc3ccc(Br)cc3)nc2C#N)cc1OC | 24.5%
COc1cc(CNc2ccc3[nH]c(=O)[nH]c3c2)cc(Br)c1OCc1ccc(F)cc1 | 47.6%
CC(=O)N1CC(C)Sc2ccc(S(=O)(=O)NCc3ccc(Cl)cc3)cc21 (stereo unspecified) | 11.8%
CC[n+]1c(/C=C2\Sc3ccccc3N2C)ccc2cccc(C)c21 | 70.3% (active)
Cc1ccc(NC(=O)c2nc(S(=O)(=O)Cc3ccccc3C)ncc2Cl)cc1C | 5.2%
COc1ccc(N2CCN(c3cc(=O)n(Cc4ccc(F)cc4)c(=O)[nH]3)CC2)cc1 | 6.1%
CC(=O)Nc1ccc2nc(NC(=O)c3ccc([N+](=O)[O-])s3)sc2c1 | 19.3%
CC1=Nc2ccccc2/C1=C/c1sc(=N)n(-c2nccs2)c1O | 99.2% (active)
CCN(c1ccccc1)S(=O)(=O)c1ccc(NC(=O)c2nc(S(C)(=O)=O)ncc2Cl)cc1 | 30%
Cc1ccc(-n2c(O)c(/C=C3/C(c4ccccc4)=Nc4ccccc43)c(=O)[nH]c2=O)cc1 | 28.1%
Cc1noc2ncnc(Oc3ccc(Cl)cc3Cl)c12 | -0.2%
CCOc1ccc(/C=C/C(O)=C2/C(=O)N(C)C3(C)CC2c2ccccc2O3)cc1OC (stereo unspecified) | 51.8% (active)
CC(=O)Cn1ncc(Br)c(Br)c1=O | 95% (active)
C[C@@H](C(=O)NCc1ccccn1)[C@H]1C[C@]1(C)[C@H](NC(=O)OCc1ccccc1)c1ccccc1 | -9%
COCCN1CCN(C(=O)c2ccc3nc(Cc4ccc(OC)c(OC)c4)oc3c2)CC1 | 8.5%

Structure (SMILES) | inhibition
N#Cc1ccc(Cl)cc1NC(=O)CSc1nc2nc(-c3cccs3)cc(C(F)(F)F)c2c(=O)[nH]1 | 46.8%
Cc1cc(C(=O)CSc2nnc(-c3cccs3)o2)c(C)n1-c1ccccc1 | 53.4% (active)
O=C(CCCn1c(=S)[nH]c2cc3c(cc2c1=O)OCO3)N1CCN(c2ccc(Cl)cc2)CC1 | 35.9%
COc1cc(C2CC(c3cccs3)=NN2C(=O)CCl)ccc1OC(F)F (stereo unspecified) | 40.7%
Cc1nonc1C(=O)N/N=C/c1ccc([N+](=O)[O-])o1 | 46%
O=C(N/N=C/c1ccc([N+](=O)[O-])o1)c1ccccc1-n1cccc1 | 45.7%
COc1cc(/C=C/[N+](=O)[O-])ccc1OCc1cccc(C(=O)O)c1 | 46%
CCN1/C(=C/C(C)=C/c2sc3ccccc3[n+]2CC)Sc2ccccc21 | 71.8% (active)
C/C(=N\NC(=O)c1cc2ccccc2cc1O)c1cc2ccccc2o1 | 105% (active)
COc1ccc(/C=N/NC(=O)c2ccc(Br)o2)cc1Cn1cc([N+](=O)[O-])cn1 | -16%
COc1cccc(/C=C/C(=O)c2ccc(NS(=O)(=O)c3ccc(C)cc3)cc2)c1 | 4.1%
Cc1ccc(-c2csc(NC(=O)c3ccc4c(=O)n5c(nc4c3)CCCCC5)n2)cc1 | 97.1% (active)
CC1CCCCC1NC(=O)/C(C#N)=C/C=C/c1ccccc1[N+](=O)[O-] (stereo unspecified) | 47.1%
Cc1cc(C(=O)COc2cccnc2[N+](=O)[O-])c(C)n1Cc1ccco1 | -11%
O=C(CCl)N=c1sccn1Cc1ccccc1Cl | 48.8%
CCOC(=O)c1sc(NC(=O)CSc2n[nH]c(-c3ccccc3)n2)c(C#N)c1C | 38.1%
O=C(COc1ccc(Br)cc1Cl)NC(=S)N1CCc2ccccc21 | 104% (active)
O=C(Nc1ccc(N2CCN(c3ncccc3C(F)(F)F)CC2)nc1)c1cccs1 | 64.1% (active)
Cc1noc2ncnc(N3CCN(c4cccc(Cl)c4)CC3)c12 | 19%
Cc1nc(Sc2ccc(Br)cc2)c(C#N)c(C)c1[N+](=O)[O-] | -8.7%
Cc1ccc(C)c(-n2[nH]c3c4c(ccc3c2=O)C(=O)c2ccccc2C4=O)c1 | 58.4% (active)
COc1cc(NC(=O)c2cccs2)c(C(=O)OCC(=O)c2cc(C)n(-c3ccccc3)c2C)cc1OC | 41.1%
Cc1cccc(N2CCN(C(=S)NCCc3ccccc3)CC2)c1C | -31.3%

Structure (SMILES) | inhibition
Cc1ccc(C)c(N2CCN(C(=O)CCS(=O)(=O)c3ccc4c(c3)NC(=O)CO4)CC2)c1 | 28.3%
CC(/C=C/c1ccccc1)=N/NC(=O)c1cc([N+](=O)[O-])cc([N+](=O)[O-])c1 | 102% (active)
CCC(C)N(CC(=O)Nc1cccc(C)c1C)C(=O)CCl (stereo unspecified) | 85.8% (active)
CNC(=O)COC(=O)c1ccccc1C(=O)c1ccc(Cl)c([N+](=O)[O-])c1 | 81.6% (active)
Cc1ccc(/C=C2\SC(=S)N(C(Cc3ccccc3)C(=O)O)C2=O)cc1 (stereo unspecified) | 25.1%
CCn1nc(C)cc1C(=O)NC1CCCc2c1cnn2-c1ccc(C)c(C)c1 (stereo unspecified) | 58.9% (active)
COc1ccc(Nc2cc(Nc3cc(OC)c(OC)c(OC)c3)ncn2)cc1 | 59.9% (active)
Cc1ccc(-c2nc(NC(=O)c3nn(C)cc3[N+](=O)[O-])sc2C)cc1C | 33.4%
Cn1cccc1-c1cc(C(=O)N/N=C/c2cc(Br)ccc2O)[nH]n1 | 60.4% (active)
CCNC(=O)/C(C#N)=C/c1c(N2CCN(c3ccc(OC)cc3)CC2)nc2c(C)cccn2c1=O | 15.3%
O=C(Nc1ccccc1C(=O)Nc1nnc(C(F)(F)F)s1)c1ccccc1Cl | 86.7% (active)
CC(=O)c1c(C)[nH]c(C(=O)COC(=O)c2cccc(S(=O)(=O)N(C)c3ccccc3)c2)c1C | 84.9% (active)
CCOc1ccc(-c2csc(/C(C#N)=C\c3ccc(O)c([N+](=O)[O-])c3)n2)cc1 | 0.4%
COc1ccc(/C=N/NS(=O)(=O)c2ccc(F)cc2)cc1COc1cc(F)ccc1[N+](=O)[O-] | 12.7%
O=c1[nH]c(CCl)nc2cc(-c3ccc(F)cc3)sc12 | 28.3%
Cc1sc2ncnc(Sc3nnnn3-c3ccccc3)c2c1C | 89.8% (active)
COc1ccc(-c2csc3nc(-c4ccccc4)oc(=O)c23)cc1OC | -3.3%
O=C(Nc1nnc(-c2ccc3c(c2)CCCC3)o1)c1ccc(Cl)cc1Cl | 101% (active)
Cc1ccc(S(=O)(=O)Nc2nc3ccccc3nc2Nc2cccc(S(=O)(=O)N3CCCC3)c2)cc1 | 71% (active)
c1ccc(CNc2ncnc3scc(-c4cccs4)c23)nc1 | 57.5% (active)
Cc1c(N=C2C=CC(=O)c3ccccc32)c(=O)n(-c2ccccc2)n1C | 76.4% (active)
Cc1cccc(-n2ncc3c(N(C)C4CCCCC4)ncnc32)c1 | -64.4%
